# Hits are enriched below; roughly 3% of the tested compounds scored in any of these assays.
# S16 viability: S16 Schwann cell cytotoxicity; S16 Pmp22-F2sN Schwann cells viability, CellTiter-Glo, 24 h; AID 1508642; hit rate 0.48% among 43,000; Potency, µM (highest dose often 57.5 µM), without a hit: at the highest dose activity change, negative = cytotoxicity, most hits filed as cytotoxic; further: nearly all actives have a fitted effect of over 65% in size
#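 Seed 500-1,000 S16 Pmp22-F2sN cells per well in phenol-red-free DMEM with 10% heat-inactivated FBS; pin-add 23 nL compound; incubate 24 h at 37C; add CellTiter-Glo, wait 15 min protected from light; read luminescence.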
# OvCa metastasis: blocks SKOV3ip1 adhesion and invasion in omental model; SKOV3ip1-GFP adhesion/invasion on 3D omental model, fluorescence; Potency, µM (doses to about 45.8 µM), inactives show top-dose activity change, negative = inhibition, hits mostly inhibitors; hit rate 0.1% among 46,000; AID 1963576;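 further: plate controls were DMSO wells for no effect and tomatine positive control wells for full effect; nearly all actives have a fitted effect of over 65% in size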
#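 A 3D layer of primary human omental fibroblasts, mesothelial cells, fibronectin and collagen I, grown 48 hr, received SKOV3ip1-GFP cells in serum-free medium plus compounds at 0.36-46 umol/L. After 2 hr RT and 16 hr 37 C, fixed adherent GFP cells were counted; normalized to DMSO and tomatine.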
# PMP22 txn prim: modulates PMP22 transcription in S16 Schwann cells; S16 Pmp22-F2sN Schwann cells (luciferase reporters placed in the Pmp22 gene), FLuc/NLuc coincidence luminescence, 24 h; Potency, µM (top dose mostly 57.5 µM), inactives show top-dose activity change, negative = inhibition, actives largely listed as inhibitors; hit rate 2% among 43,000; active means clear falling dose curves in both reporters; inconclusive means both reporters move, but less clearly or upward; inactive means either reporter flat; the % is the NLuc reporter signal
#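 Luminescent read-out of sequential FLuc and NLuc signals from a reporter embedded in the Pmp22 3' UTR of S16 Schwann cells, taken after 24 h compound exposure at 37C; compounds reducing both signals score as inhibitors of expression.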
# p53null 39C tox: p53 null cell cytotoxicity, nonpermissive temperature; H1299 p53-null (neo) cells, 39C, ATPlite viability, 24 h; Potency, µM (titrated, usually from 46.1 µM), without a hit: at the top dose activity, negative = cell killing, hits mostly cytotoxic; hit rate 0.97% among 55,000; AID 904;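 further: 0% = DMSO only and -100% = full killing by 100 µM tamoxifen; nearly all actives have a fitted effect of over 50% in size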
#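 H1299 lung cancer cells, p53-null (H1299-neo) or expressing p53 A138V (H1299-p53A138V), were plated overnight at 37C, then exposed to compounds at up to 46 uM for 24 hr at 39C. Viability was read by ATP-based luminescence.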
# mTORC1 inh: inhibitors of mTORC1 signaling in Tsc2-/- p53-/- MEF cells. hit rate 0.78% among 44,000. Potency, µM (series often up to 38.3 µM), for the others: at the top dose activity change, negative = inhibition, actives largely listed as inhibitors. Tsc2-/- p53-/- MEF, phospho-rpS6 immunofluorescence/PI, 24 h;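 further: plate controls were DMSO for no effect and rapamycin for full effect; nearly all actives have a fitted effect of over 50% in size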
#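 Read-out: phospho-S6 Alexa-488 intensity over PI intensity per well, scored as % active cells using thresholds from rapamycin (7.5 nM) and DMSO controls. Tsc2-/-, p53-/- MEFs exposed to compound for 24 h; PI cell count recorded as viability.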
# p53null 32C tox: p53 null cell cytotoxicity, permissive temperature; hit rate 0.62% among 55,000; H1299-neo p53 null cells, ATP luminescence, 24 h, 32C; AID 903; Potency, µM (doses to about 46.1 µM), inactives show at the top dose activity change, negative = cytotoxicity, actives largely listed as cytotoxic;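 further: 0% = DMSO only and -100% = full killing by 100 µM tamoxifen; nearly all actives have a fitted effect of over 55% in size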
#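 Cells lacking p53 (H1299-neo) are plated at 600 per well and allowed to settle overnight at 37C. Test compounds (up to 46 uM) are added and held 24 hours at 32C, then ATP is quantified by luminescence.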
# Numbers without * were called inactive; i = inactive; ? = inconclusive; . = not tested or not shown. Unless noted, the call rests on the fitted dose curve; in most records, active means well fitted curve in the direction sought with a large enough effect; inconclusive means small, poorly fitted or top-dose-only effect, or another doubt; inactive means no such curve, though single readings can be large; an effect the other way counts as inactive or inconclusive. Unless noted, on the % scale 0 is the no-effect control and ±100 the full control effect; potency means the concentration at half of the fitted maximal effect.
SMILES,S16 viability,OvCa metastasis,PMP22 txn prim,p53null 39C tox,mTORC1 inh,p53null 32C tox
CC(=O)OCC(=O)[C@@]12N=C(C)O[C@H]1C[C@H]1[C@@H]3CCC4=CC(=O)C=C[C@]4(C)[C@@H]3[C@@H](O)C[C@@]12C,.,17.1%,.,.,.,.
CCCS(=O)(=O)c1ncc(Cl)c(C(=O)N2CCN(c3ccc(OC)cc3)CC2)n1,5.01µM*,i,5.97µM*,-12.5%,?,?
COc1ccc(CNCCC(c2ccc3c(c2)OCO3)c2ccccc2OC)cc1 (stereo unspecified),?,?,?,12.6µM*,?,3.6%
Fc1ccc(Cc2cn3cc(-c4ccccc4)nc3s2)cc1,14.7%,i,-20.8%,2µM*,2.2%,4.47µM*
O=C(CSc1nnc(-c2ccccc2F)o1)Nc1ccccc1Cl,-16.9%,i,9.3%,7.94µM*,-3.5%,-20.8%
CN(C)c1ccc(Nc2nc3ccccc3n3nnnc23)cc1,?,3.5%,13.5µM*,?,-0.9%,-20.4%
Cc1cccc(NC(=O)Cn2cc(C(=O)C3CCCCC3)c3ccccc32)c1C,?,-0.4%,10µM*,-25.8%,-12.4%,7.2%
CCCCCCCCCC(=O)N[C@@H](Cc1c[nH]c2ccccc12)C(=O)N[C@H](CC(N)=O)C(=O)N[C@@H](CC(=O)O)C(=O)N[C@@H]1C(=O)NCC(=O)N[C@@H](CCCN)C(=O)N[C@@H](CC(=O)O)C(=O)N[C@H](C)C(=O)N[C@@H](CC(=O)O)C(=O)NCC(=O)N[C@H](CO)C(=O)N[C@@H]([C@@H](C)CC(=O)O)C(=O)N[C@@H](CC(=O)c2ccccc2N)C(=O)O[C@@H]1C,.,4.0%,.,.,.,.
Cc1ccc(OC(C)C(=O)NCC2(N3CCOCC3)CCCCC2)cc1C (stereo unspecified),-15.1%,i,?,-9.3%,?,-7.4%
CCOc1ccc(CCNC(=O)c2ccc(Nc3nc4ccccc4n4nnnc34)cc2)cc1OCC,-26.9%,-27.8%,?,-8.8%,-0.8%,-2.9%
COc1cccc(/C=C/C(=O)Nc2ccc3nc(N4CCN(C)CC4)cc(C)c3c2)c1OC,31.6µM*,?,?,20µM*,?,?
CCc1cccc(CC)c1NC(=O)N1Cc2[nH]nc(NC(=O)c3ccc(N4CCN(C)CC4)cc3)c2C1,.,-40.2%,.,.,.,.
COc1ccc(-c2ccc3c(N4CCOC[C@H]4C)nc(N4CCOC[C@H]4C)nc3n2)cc1CO,.,-14.6%,.,.,.,.
CN1c2cc(Cl)ccc2-c2nc(SCC(=O)Nc3ccc(F)cc3F)ncc2S1(=O)=O,25.1µM*,-6.9%,?,?,-7.3%,-7.5%
CCC1=Nc2cc(C(=O)NC3CCCC3)ccc2Sc2ccc(Br)cc21,?,i,10µM*,?,-25.8%,20.7%
Cc1ccc(C(=O)COC(=O)CCC(=O)Nc2ccc(Oc3ccccc3)cc2)cc1C,-5.5%,1.1%,0.1%,-20.5%,2.7%,-0.2%
C=CCN1C=CC(=C/C=C(/C#N)C(=O)OCC)C=C1,.,.,.,?,.,8.91µM*
Cc1cc(C(=O)NOCCO)c(Nc2ccc(I)cc2F)n(C)c1=O,.,0.6%,.,.,.,.
O=c1[nH]nc(Sc2ncc([N+](=O)[O-])s2)n1-c1ccc2c(c1)OCCO2,.,14.8µM*,.,.,.,.
CC1=C(CO)C(=O)O[C@@H]([C@@H](C)[C@H]2CC[C@H]3[C@@H]4C[C@H]5O[C@]56[C@@H](O)C=CC(=O)[C@]6(C)[C@@H]4CC[C@]23C)C1,.,4.69µM*,.,.,.,.
COCCN1C(=O)c2[nH]nc(-c3ccccc3O)c2C1c1ccc(Cl)c(Cl)c1 (stereo unspecified),?,?,?,15.8µM*,0.0%,50.6%
CC(c1ccccc1)n1cc2c(c1-c1ccccc1Br)c(=O)n(C)c(=O)n2C (stereo unspecified),-8.8%,-14.1%,-6.8%,10.3%,-12.2%,15.4%
Cc1cc(C)c(-c2n[nH]c3c2C(c2ccccc2F)N(Cc2ccco2)C3=O)c(O)c1 (stereo unspecified),-14.9%,-22.3%,?,15.8µM*,13.1µM*,14.3%
Cc1ccc(C(=O)Nc2ccc3c(c2)N(C)C(=O)c2ccccc2S3)cc1F,?,11.3%,?,36.6%,-18.6%,21.7%
COc1cccc(CNc2ncnc3onc(C)c23)c1,-13.0%,-1.7%,?,5.6%,-2.7%,3.1%
SMILES,S16 viability,OvCa metastasis,PMP22 txn prim,p53null 39C tox,mTORC1 inh,p53null 32C tox
CC(C)COc1ccc(C(=O)Nc2onc3c2CCCC3)cc1,?,-5.4%,6.2%,12.6µM*,-5.5%,?
Cn1nnnc1SCCNCc1ccccc1OCc1ccc(Cl)cc1Cl,?,-6.4%,?,?,-4.9%,?
Cc1ccc(C)c(NC(=O)Cn2nnc(C(=O)NCc3ccccc3Cl)c2N)c1,14.1µM*,?,?,7.9%,-3.8%,7.4%
Cc1ccc(-n2nc(C(C)(C)C)cc2NC(=O)Nc2ccc(OCCN3CCOCC3)c3ccccc23)cc1,.,26.3%,.,.,.,.
CCN1CCOC(=O)C1CC(=O)Nc1cc(C)cc(C)c1 (stereo unspecified),?,-0.3%,?,.,10.4µM*,.
O=C(Nc1cc(C(F)(F)F)cc(C(F)(F)F)c1)c1cc(Cl)ccc1O,.,-13.2%,.,.,.,.
COc1ccccc1N1CCN(C(=O)CSc2nc(-c3ccc(C(C)C)cc3)no2)CC1,-0.4%,-1.3%,?,?,0.0%,?
Cc1cc(C)cc(NC(=O)c2nnn(Cc3cccc(Br)c3)c2N)c1,-25.9%,2.5%,?,-20.2%,-17.9%,-2.3%
COC(=O)c1c(SCC(=O)Nc2cccc(Cl)c2C)[nH]c2ccccc2c1=O,-6.8%,i,-71.8%,10µM*,0.0%,-14.6%
Cc1ccc(O)c(NC(=O)c2noc3c2CCCC3)c1,.,i,.,10µM*,-1.4%,?
O=C(CSc1nccn1Cc1ccc(Cl)cc1)Nc1nc2ccccc2s1,9.7%,-9.2%,2.4%,14.1µM*,-19.9%,51.8%
